Laboratory results published in ChEMBL document CHEMBL3433997, “St. Jude Leishmania screening dataset” (2016).

These compounds were tested against Hexose transporter 1 (Plasmodium falciparum) (UniProt O97467) (assay: ST_JUDE_LEISH: Cytotoxicity at 2uM final concentration against transgenic Leishmania Mexicana promastigotes LmPfHT that are glucose transport deficient and complemented with the Plasmodium falciparum hexose transporter. Activity is measured by DNA content using SYBR green in vitro).
Format: functional

SMILES | inhibition [%]
Cn1c(Nc2cc(C(C)(C)C)on2)nc2cc(Nc3ccnc(Nc4cccc(S(=O)(=O)N5CCOCC5)c4)n3)ccc21 | 2.67
CCOC(=O)c1cncc(/C=C/c2cc(C)cnc2N)c1 | 8.59
COC(=O)c1ccc2nc(-c3cc(-c4cccc(-c5ccccc5)c4)cnc3N)[nH]c2c1 | 5.28
Cc1ccc2cc(NC(=O)CCCCCCCON3C(N)=NC(N)=NC34CCCCC4)ccc2n1 | 0.8
Cc1ccc(CCOCCCCCNCC(O)c2cc(Cl)c(N)c(Cl)c2)cc1 (stereo not given) | -1.13
O=S(=O)(NCCN1CCCC1)c1ccc(-c2ccc(CNC3Cc4ccccc4C3)cc2)s1 | 12.6
CCc1ccc(S(=O)(=O)Nc2cccc(CCN3CCC(N4CCCCC4)CC3)c2)cc1 | 1.48
Cc1ccnc(NC(c2cccc(OCc3ccccc3)c2)c2ccc3cccnc3c2O)c1 (stereo not given) | 1.21
CNC(=O)NC1CCN(Cc2c(-c3cccs3)nc3ccccc3c2C(=O)N[C@@H](C)C2CCCCC2)CC1 | 0.94
O=C(Nc1cccc(-c2nn3ncccc3c2-c2ccnc(Nc3cccc(-c4cnco4)c3)n2)c1)c1c(F)cccc1F | 7.13
Cc1cccc(NC(=O)N(Cc2cc3cc(C)cc(C)c3[nH]c2=O)C2CC2)c1 | 10.1
COc1cc2nc(NC3CCN(Cc4ccccc4)CC3)nc(N)c2cc1OC | 2.22
CS(=O)(=O)N1CC2(CCN(CCC(NC(=O)NCc3ccc(Cl)c(Cl)c3)c3ccc(Cl)c(Cl)c3)CC2)c2ccccc21 (stereo not given) | -2.55
CCCCCCN1CCCN(Cc2ccc(C(=O)Nc3ccc(CCC)cc3)cc2)CC1 | 7.71
Cc1ccc(Oc2ccc(NC(=O)CNc3ccccc3N3CCCC3=O)cc2)cc1 | 6.14
CCCCCCOc1ccc(C(=O)NCCC2CCN(CCCCCNC(=O)C=Cc3ccc(Cl)c(Cl)c3)CC2)cc1 | -0.99
COc1ccc(-c2nonc2NC(=O)c2ccc(C(C)(C)C)cc2)cc1OC | 0.21
CC(Cl)=CCc1c(C)nc2c(ccc3ccccc32)c1O | 3.06
O=C(Nc1cccc(-c2ccc(CN3CCC(O)CC3)cc2)c1)c1cccc(Cl)c1 | 3.03
COc1ccc(Nc2nc(=Nc3ccccc3)nc(NN=Cc3cc(Cl)ccc3O)[nH]2)cc1 | 2.04

SMILES | inhibition [%]
C=CCOC1OC(COC(c2ccccc2)(c2ccccc2)c2ccccc2)C(OC(C)=O)C(OC(C)=O)C1NC(C)=O (stereo not given) | 1.07
CCc1ccc(C2=Nn3c(nnc3-c3cccs3)SC2)cc1 | 1.1
O=[N+]([O-])c1ccc2nccnc2c1 | 5.71
CN(C)CCNCc1cccc(-c2ccc3c(Nc4ccc(Oc5ccccn5)cc4)ccnc3c2)c1 | 1.4
CC(=O)Nc1ccc(C(=O)Nc2ccc(-c3cccc(-c4nc5ccccc5[nH]4)c3)cc2)cn1 | 0.79
O=C(NC1CCC(N2CCC(c3nc4ccccc4s3)CC2)CC1)c1cc2ccccc2[nH]1 (stereo not given) | -2.33
O=C(Nc1cccc(C(F)(F)F)c1)c1cccc(S(=O)(=O)NCC2CCCN2CC2CCCCC2)c1 (stereo not given) | 3.21
O=c1cc(NCCCNC(CNCCc2ccccc2)c2cc(Br)cc(Br)c2)[nH]c2ccccc12 (stereo not given) | 3.4
CCNc1cc(C(=O)N[C@@H](Cc2cc(F)cc(F)c2)[C@H](O)CNCc2cccc(C(F)(F)F)c2)cc(N2CCCCS2(=O)=O)c1 | -0.7
Cc1ccccc1C1CCN(C2CCC(NC(=O)/C=C/c3c[nH]c4ccccc34)CC2)CC1 (stereo not given) | 0.84
CO/C(=C\C=C\c1cc2cc(Cl)c(Cl)cc2[nH]1)C(=O)NC1CCN(CCCc2ccccc2)CC1 | 1.14
CCCN(CCC)CCOc1ccc(C(O)(C#CC(O)(c2ccc(OCCN(CCC)CCC)cc2)c2cccc(Cl)c2)c2cccc(Cl)c2)cc1 (stereo not given) | 4.78
Cc1ccccc1C1CCN(c2ccc(C(=O)Nc3ccccc3)cn2)CC1 | -0.98
COc1cc2c(cc1OCCN1CCC(N3CCCC3)CC1)N(C(=O)/C=C/c1ccccc1Cl)CC2 | 2.02
COc1cccc(CN2Cc3ccccc3OC3(CCN(Cc4c[nH]c5cnccc45)CC3)C2)c1 | -0.52
Oc1cc(Nc2ccnc3cc(-c4cccc(CN5CCCCC5)c4)ccc23)c(F)cc1Cl | 2.51
CN(C)CCOc1cc(NC(=O)Nc2ccc(-c3ccncc3)c(Cl)c2)ccc1I | 1.09
N=C(N)NN=Cc1cc([N+](=O)[O-])ccc1Sc1ccccc1CO | 1.61
NCc1ccc(CNCc2ccc(-c3ccc(-c4nc5cc(F)ccc5[nH]4)cc3)cc2)cc1 | 5.39
CC(=O)Nc1cccc(Nc2nccc(Nc3ccc(Oc4ccccc4)cc3)n2)c1 | 2.76

What follows are compounds tested against Glucose transporter (Leishmania mexicana) (UniProt O61059) (assay: ST_JUDE_LEISH: Cytotoxicity at 2uM final concentration against transgenic Leishmania Mexicana promastigotes LmGT2 that are glucose transport deficient and complemented with the L. Mexicana glucose transporter 2. Activity is measured by DNA content using SYBR green in vitro).
Format: functional

SMILES | inhibition [%]
Cn1c(Nc2cc(C(C)(C)C)on2)nc2cc(Nc3ccnc(Nc4cccc(S(=O)(=O)N5CCOCC5)c4)n3)ccc21 | -0.88
CCOC(=O)c1cncc(/C=C/c2cc(C)cnc2N)c1 | 8.04
COC(=O)c1ccc2nc(-c3cc(-c4cccc(-c5ccccc5)c4)cnc3N)[nH]c2c1 | 4.17
Cc1ccc2cc(NC(=O)CCCCCCCON3C(N)=NC(N)=NC34CCCCC4)ccc2n1 | 0.83
Cc1ccc(CCOCCCCCNCC(O)c2cc(Cl)c(N)c(Cl)c2)cc1 (stereo not given) | 0.95
O=S(=O)(NCCN1CCCC1)c1ccc(-c2ccc(CNC3Cc4ccccc4C3)cc2)s1 | 1.34
CCc1ccc(S(=O)(=O)Nc2cccc(CCN3CCC(N4CCCCC4)CC3)c2)cc1 | -0.34
Cc1ccnc(NC(c2cccc(OCc3ccccc3)c2)c2ccc3cccnc3c2O)c1 (stereo not given) | -1.47
CNC(=O)NC1CCN(Cc2c(-c3cccs3)nc3ccccc3c2C(=O)N[C@@H](C)C2CCCCC2)CC1 | -1.52
O=C(Nc1cccc(-c2nn3ncccc3c2-c2ccnc(Nc3cccc(-c4cnco4)c3)n2)c1)c1c(F)cccc1F | 2.26
Cc1cccc(NC(=O)N(Cc2cc3cc(C)cc(C)c3[nH]c2=O)C2CC2)c1 | 6.55
COc1cc2nc(NC3CCN(Cc4ccccc4)CC3)nc(N)c2cc1OC | 13
CS(=O)(=O)N1CC2(CCN(CCC(NC(=O)NCc3ccc(Cl)c(Cl)c3)c3ccc(Cl)c(Cl)c3)CC2)c2ccccc21 (stereo not given) | -1.75
CCCCCCN1CCCN(Cc2ccc(C(=O)Nc3ccc(CCC)cc3)cc2)CC1 | 7.37
Cc1ccc(Oc2ccc(NC(=O)CNc3ccccc3N3CCCC3=O)cc2)cc1 | 5.01
CCCCCCOc1ccc(C(=O)NCCC2CCN(CCCCCNC(=O)C=Cc3ccc(Cl)c(Cl)c3)CC2)cc1 | -0.17
COc1ccc(-c2nonc2NC(=O)c2ccc(C(C)(C)C)cc2)cc1OC | -0.16
CC(Cl)=CCc1c(C)nc2c(ccc3ccccc32)c1O | 3.58
O=C(Nc1cccc(-c2ccc(CN3CCC(O)CC3)cc2)c1)c1cccc(Cl)c1 | 2.17
COc1ccc(Nc2nc(=Nc3ccccc3)nc(NN=Cc3cc(Cl)ccc3O)[nH]2)cc1 | 1.08

SMILES | inhibition [%]
C=CCOC1OC(COC(c2ccccc2)(c2ccccc2)c2ccccc2)C(OC(C)=O)C(OC(C)=O)C1NC(C)=O (stereo not given) | 0.34
CCc1ccc(C2=Nn3c(nnc3-c3cccs3)SC2)cc1 | -0.08
O=[N+]([O-])c1ccc2nccnc2c1 | 6.9
CN(C)CCNCc1cccc(-c2ccc3c(Nc4ccc(Oc5ccccn5)cc4)ccnc3c2)c1 | 0.21
CC(=O)Nc1ccc(C(=O)Nc2ccc(-c3cccc(-c4nc5ccccc5[nH]4)c3)cc2)cn1 | -0.56
O=C(NC1CCC(N2CCC(c3nc4ccccc4s3)CC2)CC1)c1cc2ccccc2[nH]1 (stereo not given) | -1.51
O=C(Nc1cccc(C(F)(F)F)c1)c1cccc(S(=O)(=O)NCC2CCCN2CC2CCCCC2)c1 (stereo not given) | 4.26
O=c1cc(NCCCNC(CNCCc2ccccc2)c2cc(Br)cc(Br)c2)[nH]c2ccccc12 (stereo not given) | 2.67
CCNc1cc(C(=O)N[C@@H](Cc2cc(F)cc(F)c2)[C@H](O)CNCc2cccc(C(F)(F)F)c2)cc(N2CCCCS2(=O)=O)c1 | -1.62
Cc1ccccc1C1CCN(C2CCC(NC(=O)/C=C/c3c[nH]c4ccccc34)CC2)CC1 (stereo not given) | -0.41
CO/C(=C\C=C\c1cc2cc(Cl)c(Cl)cc2[nH]1)C(=O)NC1CCN(CCCc2ccccc2)CC1 | 2.46
CCCN(CCC)CCOc1ccc(C(O)(C#CC(O)(c2ccc(OCCN(CCC)CCC)cc2)c2cccc(Cl)c2)c2cccc(Cl)c2)cc1 (stereo not given) | 2.38
Cc1ccccc1C1CCN(c2ccc(C(=O)Nc3ccccc3)cn2)CC1 | -5.64
COc1cc2c(cc1OCCN1CCC(N3CCCC3)CC1)N(C(=O)/C=C/c1ccccc1Cl)CC2 | 2.99
COc1cccc(CN2Cc3ccccc3OC3(CCN(Cc4c[nH]c5cnccc45)CC3)C2)c1 | 0.59
Oc1cc(Nc2ccnc3cc(-c4cccc(CN5CCCCC5)c4)ccc23)c(F)cc1Cl | 2.54
CN(C)CCOc1cc(NC(=O)Nc2ccc(-c3ccncc3)c(Cl)c2)ccc1I | 1.54
N=C(N)NN=Cc1cc([N+](=O)[O-])ccc1Sc1ccccc1CO | 0.68
NCc1ccc(CNCc2ccc(-c3ccc(-c4nc5cc(F)ccc5[nH]4)cc3)cc2)cc1 | 5.05
CC(=O)Nc1cccc(Nc2nccc(Nc3ccc(Oc4ccccc4)cc3)n2)c1 | -0.82
